Test results published in PubChem BioAssay AID1159580 (chemical genetic matrix, 2015).
Hit rate of the full screen: of about 5,500 compounds, about 2,000 (36%) were called active. Roughly 18% stayed inconclusive and do not appear here. Rule as the data show it: active = normalized growth mostly below about 0.91 (no sharp cut-off); inconclusive = no clear call, values can overlap the other calls; inactive = mostly above about 0.92. This is one part of the list.

Assay: chemical genetic growth profiling, strain panel (AID 1159580);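 also: tested at 20 µM; growth read once vehicle control cultures reached saturation at 30 °C; 1 = growth at the plate median or of vehicle wells; lower values mean less growth of the strain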
Conditions: growth OD

Measured: normalized growth

C[C@H]1O[C@@H](O[C@H]2[C@@H](O)C[C@H](O[C@H]3[C@@H](O)C[C@H](O[C@H]4CC[C@]5(C)C6C[C@@H](O)[C@]7(C)[C@@H](C8=CC(=O)OC8)CC[C@]7(O)C6CC[C@@H]5C4)O[C@@H]3C)O[C@@H]2C)C[C@H](O)[C@@H]1O (some centres undefined)
inactive: S. cerevisiae deletion strains, locus YJR043C, strain POL32, stronger effect = lower value 1.01 | S. cerevisiae deletion strains, locus YJR066W, strain TOR1, stronger effect = lower value 0.966 | S. cerevisiae deletion strains, locus YKL009W, strain mrt4, stronger effect = lower value 0.969 | S. cerevisiae deletion strains, locus YKL068W, stronger effect = lower value 0.986 | S. cerevisiae deletion strains, locus YKL085W, strain MDH1 (second series), stronger effect = lower value 0.991 | S. cerevisiae deletion strains, locus YKL085W, strain MDH1, stronger effect = lower value 0.991 | S. cerevisiae deletion strains, locus YKL160W, strain elf1, stronger effect = lower value 0.93 | S. cerevisiae deletion strains, locus YKR001C, strain vps1, stronger effect = lower value 0.971 | S. cerevisiae deletion strains, locus YKR026C, strain gcn3, stronger effect = lower value 1 | S. cerevisiae deletion strains, locus YKR091W, strain srl3, stronger effect = lower value 0.984 | S. cerevisiae deletion strains, locus YLL001W, strain dnm1, stronger effect = lower value 0.921 | S. cerevisiae deletion strains, locus YLL026W, stronger effect = lower value 0.999 | S. cerevisiae deletion strains, locus YLL041C, strain sdh2, stronger effect = lower value 1 | S. cerevisiae deletion strains, locus YLR027C, strain aat2, stronger effect = lower value 1.03 | S. cerevisiae deletion strains, locus YLR039C, strain RIC1, stronger effect = lower value 0.973 | S. cerevisiae deletion strains, locus YLR058C, strain SHM2, stronger effect = lower value 1 | S. cerevisiae deletion strains, locus YLR102C, strain apc9, stronger effect = lower value 0.977 | S. cerevisiae deletion strains, locus YLR113W, strain HOG1, stronger effect = lower value 1.09 | S. cerevisiae deletion strains, locus YLR221C, strain rsa3, stronger effect = lower value 1.01 | S. cerevisiae deletion strains, locus YLR258W, strain gsy2, stronger effect = lower value 1.01 | S. cerevisiae deletion strains, locus YLR262C, strain YPT6 (second series), stronger effect = lower value 0.956 | S. cerevisiae deletion strains, locus YLR262C, strain YPT6, stronger effect = lower value 0.984 | S. cerevisiae deletion strains, locus YLR268W, strain sec22, stronger effect = lower value 0.959 | S. cerevisiae deletion strains, locus YLR320W, strain mms22, stronger effect = lower value 0.969 | S. cerevisiae deletion strains, locus YLR330W, strain CHS5, stronger effect = lower value 0.983 | S. cerevisiae deletion strains, locus YLR342W, strain FKS1 (second series), stronger effect = lower value 1.02 | S. cerevisiae deletion strains, locus YLR342W, strain FKS1, stronger effect = lower value 0.983 | S. cerevisiae deletion strains, locus YLR357W, strain rsc2, stronger effect = lower value 0.999 | S. cerevisiae deletion strains, locus YLR370C, strain arc18, stronger effect = lower value 0.994 | S. cerevisiae deletion strains, locus YLR371W, strain rom2, stronger effect = lower value 0.997 | S. cerevisiae deletion strains, locus YLR384C, strain iki3, stronger effect = lower value 1 | S. cerevisiae deletion strains, locus YLR418C, strain cdc73, stronger effect = lower value 1.01 | S. cerevisiae deletion strains, locus YML016C, strain PPZ1, stronger effect = lower value 0.998 | S. cerevisiae deletion strains, locus YML032C, strain rad52, stronger effect = lower value 0.988 | S. cerevisiae deletion strains, locus YML120C, strain ndi1, stronger effect = lower value 0.946 | S. cerevisiae deletion strains, locus YML124C, strain tub3, stronger effect = lower value 0.992 | S. cerevisiae deletion strains, locus YMR058W, strain fet3, stronger effect = lower value 0.984 | S. cerevisiae deletion strains, locus YMR078C, strain ctf18, stronger effect = lower value 0.981 | S. cerevisiae deletion strains, locus YMR125W, strain sto1, stronger effect = lower value 0.925 | S. cerevisiae deletion strains, locus YMR129W, stronger effect = lower value 0.996 | S. cerevisiae deletion strains, locus YMR205C, strain PFK2, stronger effect = lower value 0.942 | S. cerevisiae deletion strains, locus YMR223W, strain ubp8, stronger effect = lower value 0.993 | S. cerevisiae deletion strains, locus YMR231W, strain pep5, stronger effect = lower value 0.998 | S. cerevisiae deletion strains, locus YMR307W, strain GAS1, stronger effect = lower value 1.09 | S. cerevisiae deletion strains, locus YNL067W, strain RPL9B, stronger effect = lower value 1.03 | S. cerevisiae deletion strains, locus YNL071W, strain lat1, stronger effect = lower value 1 | S. cerevisiae deletion strains, locus YNL128W, strain TEP1, stronger effect = lower value 0.977 | S. cerevisiae deletion strains, locus YNL183C, strain NPR1, stronger effect = lower value 0.985 | S. cerevisiae deletion strains, locus YNL209W, strain ssb2, stronger effect = lower value 0.995 | S. cerevisiae deletion strains, locus YNL233W, strain BNI4, stronger effect = lower value 1.01 | S. cerevisiae deletion strains, locus YNL248C, strain rpa49, stronger effect = lower value 0.973 | S. cerevisiae deletion strains, locus YNL250W, strain rad50, stronger effect = lower value 0.974 | S. cerevisiae deletion strains, locus YNL271C, strain bni1, stronger effect = lower value 0.996 | S. cerevisiae deletion strains, locus YNL298W, strain CLA4, stronger effect = lower value 0.986 | S. cerevisiae deletion strains, locus YNL307C, strain MCK1, stronger effect = lower value 0.988 | S. cerevisiae deletion strains, locus YNL322C, strain KRE1 (second series), stronger effect = lower value 0.995 | S. cerevisiae deletion strains, locus YNL322C, strain KRE1, stronger effect = lower value 0.996 | S. cerevisiae deletion strains, locus YNR049C, strain mso1, stronger effect = lower value 0.986 | S. cerevisiae deletion strains, locus YNR052C, strain pop2, stronger effect = lower value 0.993 | S. cerevisiae deletion strains, locus YOL006C, strain TOP1, stronger effect = lower value 0.959 | S. cerevisiae deletion strains, locus YOL012C, strain htz1 0.951 | S. cerevisiae deletion strains, locus YOL147C, strain pex11, stronger effect = lower value 0.99 | S. cerevisiae deletion strains, locus YOR001W, strain rrp6, stronger effect = lower value 1.06 | S. cerevisiae deletion strains, locus YOR061W, strain CKA2, stronger effect = lower value 0.984 | S. cerevisiae deletion strains, locus YOR069W, strain VPS5, stronger effect = lower value 0.992 | S. cerevisiae deletion strains, locus YOR070C, strain gyp1, stronger effect = lower value 0.999 | S. cerevisiae deletion strains, locus YOR080W, strain dia2, stronger effect = lower value 0.985 | S. cerevisiae deletion strains, locus YOR083W, strain WHI5, stronger effect = lower value 0.945 | S. cerevisiae deletion strains, locus YOR106W, strain vam3, stronger effect = lower value 0.947 | S. cerevisiae deletion strains, locus YOR136W, strain idh2, stronger effect = lower value 0.974 | S. cerevisiae deletion strains, locus YOR144C, strain elg1, stronger effect = lower value 0.988 | S. cerevisiae deletion strains, locus YOR184W, strain ser1, stronger effect = lower value 0.979 | S. cerevisiae deletion strains, locus YOR231W, strain MKK1, stronger effect = lower value 1.04 | S. cerevisiae deletion strains, locus YOR265W, strain rbl2, stronger effect = lower value 0.993 | S. cerevisiae deletion strains, locus YOR270C, strain vph1, stronger effect = lower value 0.92 | S. cerevisiae deletion strains, locus YOR290C, strain snf2, stronger effect = lower value 0.973 | S. cerevisiae deletion strains, locus YOR316C, strain cot1, stronger effect = lower value 0.983 | S. cerevisiae deletion strains, locus YPL051W, strain arl3, stronger effect = lower value 1 | S. cerevisiae deletion strains, locus YPL078C, strain atp4, stronger effect = lower value 0.932 | S. cerevisiae deletion strains, locus YPL106C, strain sse1, stronger effect = lower value 1 | S. cerevisiae deletion strains, locus YPL240C, strain hsp82, stronger effect = lower value 0.99 | S. cerevisiae deletion strains, locus YPL241C, strain CIN2, stronger effect = lower value 0.998 | S. cerevisiae deletion strains, locus YPL256C, strain CLN2, stronger effect = lower value 1.04 | S. cerevisiae deletion strains, locus YPR119W, strain clb2, stronger effect = lower value 1 | S. cerevisiae deletion strains, locus YPR141C, strain kar3, stronger effect = lower value 0.984 | S. cerevisiae deletion strains, locus YPR163C, strain tif3, stronger effect = lower value 0.977 | S. cerevisiae deletion strains, locus YPR167C, strain met16, stronger effect = lower value 0.977 | S. cerevisiae deletion strains, strain wtn01, stronger effect = lower value 0.997 | S. cerevisiae strains, strain wild type, stronger effect = lower value 1
